# Values joined by “and” are separate entries in the source; they are usually repeats but may differ in a detail not shown here. Identical values can stand only once. The campaign covered roughly 310,000 compounds. About 1,200 (0.39%) were called active. Not all results are given here. Potency and affinity values are given separately. A number with no mark means an inactive call. The rule behind the calls is not given here.
# Molecular target: Large T antigen (Simian virus 40) (UniProt P03070)
# Assay: TAg ATPase/helicase activity blockers – biochemical (AID 1903)
# Conditions: SV40 large T antigen ATPase/helicase inhibition assay; at 20 µM; stronger effect = higher value
# Large T antigen (Simian virus 40), sequence (P03070 whole entry, looked up): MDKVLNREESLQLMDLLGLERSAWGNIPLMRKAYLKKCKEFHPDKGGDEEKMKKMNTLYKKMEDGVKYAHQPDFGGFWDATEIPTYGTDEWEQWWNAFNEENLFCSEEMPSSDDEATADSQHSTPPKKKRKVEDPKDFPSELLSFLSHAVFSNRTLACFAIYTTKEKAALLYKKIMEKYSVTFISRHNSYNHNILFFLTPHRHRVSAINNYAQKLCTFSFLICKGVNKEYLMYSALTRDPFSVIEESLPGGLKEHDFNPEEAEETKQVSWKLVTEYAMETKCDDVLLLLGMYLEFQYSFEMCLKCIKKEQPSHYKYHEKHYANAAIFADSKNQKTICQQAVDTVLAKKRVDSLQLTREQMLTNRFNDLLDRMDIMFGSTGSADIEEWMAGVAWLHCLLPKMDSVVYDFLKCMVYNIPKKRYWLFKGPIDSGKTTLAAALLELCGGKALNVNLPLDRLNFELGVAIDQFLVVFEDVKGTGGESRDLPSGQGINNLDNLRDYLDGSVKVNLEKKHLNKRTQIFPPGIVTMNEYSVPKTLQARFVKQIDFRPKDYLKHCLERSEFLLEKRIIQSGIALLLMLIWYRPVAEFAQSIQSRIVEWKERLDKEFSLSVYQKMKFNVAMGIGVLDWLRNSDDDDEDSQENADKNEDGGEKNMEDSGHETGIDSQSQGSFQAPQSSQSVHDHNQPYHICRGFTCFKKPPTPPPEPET
row,Structure (SMILES),inhibition
1,CC(C)(C)C(=O)NC(=O)Nc1ccccc1C(F)(F)F,2.7%
2,COC(=O)c1ccc(NC(=O)C2CCCN(S(C)(=O)=O)C2)cc1 (configuration not stated),3.57%
3,C=CCCN(C1CCCC1)S(=O)(=O)c1ccccc1Br,10.4%
4,O=C(Nc1nc2ccc(Cl)cc2s1)[C@@H]1CCCN1C(=O)c1cccs1,-3.98%
5,CCOC(=O)C1=C(C)N(c2ccc(OC)cc2)C(=O)/C1=C\c1ccc(O)c(OCC)c1,28.2%
6,Cc1c(N2C(=O)/C(=C\c3cccc4ccccc34)SC2=S)c(=O)n(-c2ccccc2)n1C,9.9%
7,CCOc1cc(/C=C2\C(=O)N(CCc3ccc(OC)c(OC)c3)C(C)=C2C(=O)OC)ccc1O,22.8%
8,COC(=O)C1=C(C)N(Cc2ccc(C)cc2)C(=O)/C1=C\c1ccc(O)c(OC)c1,11.5%
9,Cc1c(N2C(=O)/C(=C/c3ccccc3)SC2=S)c(=O)n(-c2ccccc2)n1C,14.5%
10,CCOC(=O)C1=C(C)N(c2ccc(C)cc2)C(=O)/C1=C\c1ccc(O)c(OC)c1,33.5%
11,Cc1[nH]c(=O)[nH]c(=S)c1C(=O)Nc1ccc(Cl)c(Cl)c1,-9.05%
12,CC1(C(=O)O)CCC(C(=O)Nc2ccc(F)cc2)C1(C)C (configuration not stated),17.4%
13,O=C1c2ccccc2S(=O)(=O)N1CCOc1ccc(F)cc1,6.69%
14,CCOc1ccc(CCNC(=O)COC(=O)C2=NNC(=O)CC2)cc1OCC,12.5%
15,COc1ccc2c(c1)C1CC(C)(NC(=O)C1S(=O)(=O)c1ccc(F)cc1)O2 (configuration not stated),22.9%
16,CCOC(=O)c1ccccc1NC(=O)c1cccc2c1C(=O)N(C1CCN(C(=O)OCC)CC1)C2,5.81% and 1.24%
17,COc1ccc(CN(CCN(C)C)c2ccccn2)cc1,11.2% and 4.35%
18,CC[N+](C)(C)CCN(Cc1ccc(Cl)cc1)c1ccccn1,19.1%
19,O=c1[nH]cc(N(CCO)CCO)c(=O)[nH]1,15.6%
20,O=C(/C=C/c1ccccc1)OCC(=O)N1CCN(c2ccccc2)CC1,8.9%
21,Cc1onc(C(=O)NCc2cccs2)c1[N+](=O)[O-],-0.94%
22,NC1=NC(=O)CC(C(=O)NCCc2ccccc2)S1 (configuration not stated),13.9%
23,C/C(Nc1ccc(Cl)cc1)=C(/C#N)C(N)=O,-6.59%
24,N#CC(C(=O)Nc1ccc(Cl)cc1)=C1Nc2ccccc2N1,-0.845%
25,CCc1cc(C(=O)c2ccccc2OC)c(N)s1,12.7%

row,Structure (SMILES),inhibition
1,CCCCOC(=O)/C=C/c1ccc(OC(=O)OC)c(OC(=O)OC)c1,15.3%
2,COC(=O)/C=C/c1ccc2c(c1)OCO2,-5.42%
3,CCOc1ccc(NC(=S)N(Cc2ccc(Cl)cc2)Cc2ccco2)cc1,2.54%
4,O=C(CS(=O)(=O)Cc1ccccc1)N1CCc2ccccc2C1,9.06%
5,O=C1N=C(N2CCN(c3ccccc3)CC2)S/C1=C/c1ccco1,12.4%
6,O=C1/C(=C\c2ccc(O)cc2)SC(=S)N1Cc1ccccc1,7.6%
7,NN1C(=O)/C(=C\c2ccco2)SC1=S,45.2%
8,CCCSC1=N/C(=C\C=C\c2ccco2)C(=O)S1,73%
9,O=C(CN1C(=O)S/C(=C\c2ccc(O)cc2)C1=O)c1ccccc1,16.6%
10,O=C1N=C(N2CCN(c3ccccc3)CC2)S/C1=C\c1ccco1,31.4%
11,O=C1N=C(N2CCCC2C(=O)O)S/C1=C\c1ccco1 (configuration not stated),3.04%
12,Cc1ccc(N=C2NC(=O)/C(=C/C=C/c3ccco3)S2)cc1,21.2%
13,COc1ccccc1-c1noc(CCCC(=O)NC2CCCCC2)n1,29.8%
14,Cc1cc(C=O)c(C)n1-c1ccc(N2CCOCC2)c([N+](=O)[O-])c1,5.88%
15,O=C(COC(=O)c1nc(Cl)ccc1Cl)NCCc1ccccc1,-0.66%
16,CCc1ccc(/C=C2/Sc3ccccc3N(CC(=O)NCC3CCCO3)C2=O)cc1 (configuration not stated),3.57%
17,Cc1ccc(NC(=O)N2CCC(C(=O)c3ccc(F)cc3)CC2)cc1,3.7%
18,CCOC(=O)Cn1c(=NC(=O)CN2C(=O)CCC2=O)sc2cc(S(N)(=O)=O)ccc21,11.6%
19,COc1ccc(C(CNc2ccc(S(=O)(=O)N3CCCC3)cc2[N+](=O)[O-])N2CCCC2)cc1 (configuration not stated),0.85%
20,O=C(C1CCCN(Cc2ccccc2F)C1)N1CCCC1 (configuration not stated),-1.92%
21,CC1CN(c2nc3c(c(=O)n(C)c(=O)n3C)n2Cc2c(Cl)cccc2Cl)CC(C)O1 (configuration not stated),-0.38%
22,CN(C)S(=O)(=O)c1cccc(NC(=O)COC(=O)COc2ccccc2[N+](=O)[O-])c1,8.43%
23,CC(=O)C1=C(C)Nc2ncnn2C1c1cccc(Br)c1 (configuration not stated),4.82%
24,Cn1c(C(=O)NCCOc2ccccc2Cl)cc(=O)n(C)c1=O,3.15%
25,CC(C)(O)[C@H]1Cc2cc3ccc(=O)oc3cc2O1,-9.56%

row,Structure (SMILES),inhibition
1,COc1cc2c(cc1/C=C/C(=O)O)OC(C)C2 (configuration not stated),-5.46%
2,CCCc1ccc(S(=O)(=O)N/N=C\c2ccc3c(c2)OCO3)cc1,10.3%
3,Cc1ccc(S(=O)(=O)NCC(=O)Nc2cccc([N+](=O)[O-])c2)cc1,1.03%
4,Cc1onc(-c2c(Cl)cccc2Cl)c1/C(N)=N/OC(=O)C(C)(C)C,7.65%
5,COC(=O)CCC(=O)OC1(C)C(=O)C2=COC(c3ccc(OC)cc3)=CC2=C(Br)C1=O (configuration not stated),50.8%
6,CC[C@H](C)/C=C(C)/C=C/C1=CC2=CC(=O)[C@]3(C)OC(=O)[C@@H](C(C)=O)[C@@H]3C2=CO1,18%
7,CCC(C)/C=C/C1=CC2=C(Cl)C(=O)C3(C)OC(=O)C(C(=O)C(C)C(C)O)C3C2=CO1 (configuration not stated),12.9%
8,O=C(CSc1nc(-c2ccccc2)c(-c2ccccc2)o1)N1CCOCC1,4.01%
9,O=C(CNC(=O)c1ccc(Cl)cc1Cl)OCc1nnc(-c2ccccc2)o1,15.1%
10,CC1(C)CC(=O)c2sc(NC(=O)C3COc4ccccc4O3)nc2C1 (configuration not stated),4.75%
11,O=C(C1CCN(S(=O)(=O)c2cccs2)CC1)N1CCCCC1,13.9%
12,Cc1cc(C)c2c(CN3CCCCC3)cc(=O)oc2c1,20.4%
13,Cc1cc(C)c2c(CN3CCN(C)CC3)cc(=O)oc2c1,-0.86%
14,COC1CCN(C(=O)CC2C(=O)NCCN2CC(C)(C)C)CC1 (configuration not stated),-3.7%
15,O=C(CC12CC3CC(CC(C3)C1)C2)Nc1nncs1,12.5%
16,COc1ccc(NC(=O)CCc2c(C)nc3nc(C)nn3c2C)cc1,-3.06%
17,O=C(c1cc2ccccc2oc1=O)N1CCN(S(=O)(=O)c2ccccc2)CC1,18.2%
18,O=C1NC(=S)N/C1=C/c1cc2c(cc1[N+](=O)[O-])OCO2,3%
19,O=C1NN(c2ccccc2)C(=O)/C1=C\c1ccc2c(c1)OCO2,18%
20,O=C(CCN1C(=O)/C(=C/C=C/c2ccccc2)SC1=S)Nc1nc2ccccc2s1,9.79%
21,Cc1ccccc1NC(=O)c1ccc2c(c1)CCN2S(C)(=O)=O,11.3%
22,CCC(C)n1c(SCC(=O)/C(C#N)=C(\C)N)nc2ccccc2c1=O (configuration not stated),7.34%
23,C/C(=C\c1ccccc1)C(=O)Nc1nc2ccc([N+](=O)[O-])cc2s1,8.41%
24,S=c1[nH]nc(-c2ccco2)n1/N=C/c1ccc(Cl)cc1,31%
25,Clc1ccccc1CN1CCN(/N=C/C=C/c2ccco2)CC1,15.9%

row,Structure (SMILES),inhibition
1,S=c1[nH]nc(-c2ccncc2)n1/N=C/c1cccc(Cl)c1,29.1%
2,Cc1cccc(/C=N/n2c(C)nnc2C)c1,10.3%
3,S=c1[nH]nc(-c2n[nH]c3c2CCC3)n1/N=C/C=C/c1ccccc1,20.8%
4,Cc1ccc(/C=N/n2c(C)nnc2C)cc1,19.4%
5,CC(=C/c1ccccc1)/C=N/n1c(-c2ccncc2)n[nH]c1=S,19%
6,CC(/C=N/n1c(-c2cccnc2)n[nH]c1=S)=C\c1ccco1,31.8%
7,COC(=O)c1cn(NC(=O)CC2CCCCC2)c(=O)c2ccccc12,1.58%
8,O=c1[nH]cnc2onc(-c3ccc(F)cc3)c12,34%
9,O=[N+]([O-])c1cccc2nc(-c3ccccc3)c(-c3ccccc3)nc12,1.39%
10,CCCCOc1ccc(C(=O)NCc2ccccn2)cc1,-4.84%
11,COc1ccc(C(=O)NC(=S)NC(C)c2ccccc2)cc1 (configuration not stated),5.22%
12,Cc1ccc(C)c(N2CCN(CCCNC(=O)CCn3c(=O)c4cccn4c4cccnc43)CC2)c1,15.1%
13,Cc1cc(C(C)(C)C)ccc1OCC(=O)N/N=C\c1c(C)n(C)n(-c2ccccc2)c1=O,-3.36%
14,COc1ccc(CN2CCC(n3nccc3NC(=O)CCOc3ccccc3)CC2)cc1C,5.92%
15,O=C(NCc1ccco1)c1csc2c1CCCCC2,1.56%
16,Cc1cc(C)cc(CSCC(=O)N/N=C/c2ccc(OCC(=O)NCc3ccco3)cc2)c1,10.9%
17,CC(/C=N/n1c(-c2ccco2)n[nH]c1=S)=C\c1ccco1,28.2%
18,CC(/C=N/n1c(-c2ccc(Cl)cc2)n[nH]c1=S)=C\c1ccco1,22.6%
19,Cc1ccsc1/C=N/n1c(-c2ccccc2)n[nH]c1=S,18.6%
20,CC(/C=N/n1c(-c2ccccc2)n[nH]c1=S)=C\c1ccco1,33.1%
21,Cc1ccsc1/C=N/n1c(-c2ccncc2)n[nH]c1=S,25.6%
22,CC(/C=N/n1c(-c2ccc(C)cc2)n[nH]c1=S)=C\c1ccco1,19.5%

# From PubChem BioAssay AID1903 (Southern Research Specialized Biocontainment Screening …, 2009)
